Test results taken from paper PMC12820563, “FoxP3 forms a head-to-head dimer in vivo and stabilizes its multimerization on adjacent microsatellites”.
The full ranking holds about 16,000 sequences; the median of “rpm ratio (pull-down/input)” is about 0.94, and the highest 2% start at about 1.7. This is one part of a sample in which the highest values are shown more often than they occur.

These sequences were tested against T1, MBP-FoxP1dN (Mus musculus, UniProt P58462 326-579) (assay: PD-seq (MBP pull-down with sequencing); 20 mM Tris-HCl pH 7.5, 100 mM NaCl, 1.5 mM MgCl2, 0.4 uM protein, 0.1 uM dsDNA library, 30 min, room temperature, amylose pull-down; high values mean tight binding). Conditions: protein: recombinant; tags: His6-MBP; chain copies: 2; dsDNA, one strand shown.
T1 sequence: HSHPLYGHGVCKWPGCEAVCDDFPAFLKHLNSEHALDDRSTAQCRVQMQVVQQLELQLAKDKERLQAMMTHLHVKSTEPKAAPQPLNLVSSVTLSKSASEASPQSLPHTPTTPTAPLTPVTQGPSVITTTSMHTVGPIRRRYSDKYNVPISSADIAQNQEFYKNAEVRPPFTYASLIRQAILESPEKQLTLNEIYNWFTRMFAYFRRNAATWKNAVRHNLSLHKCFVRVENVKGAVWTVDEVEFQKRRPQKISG
In short: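 Protein and DNA were mixed at 0.4 µM and 0.1 µM and held for 30 min at room temperature in Tris pH 7.5 buffer with NaCl and MgCl2; the protein was a His6-MBP-tagged, N-terminally truncated mouse FoxP3 or FoxP1 fragment from E. coli, and the DNA a Klenow-filled double-stranded degenerate library. Amylose resin captured the complexes, which were washed three times. Binding is read as reads-per-million enrichment of pull-down versus input after Illumina sequencing, with replicates pooled.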

Going from “GATGATTGTTCTCCCAGCTGATGAATTTGCTATGTCGAGTAAACAAATTTTCCTAATCTTTCTGTTCAAGCGCCATCTAC” to “GATGATTGTTCTCCCAGCTGATGAATTTTGCTATTCGAGTAAACAAATTTTCCTAATCTTTCTGTTCAAGCGCCATCTAC”, the binding signal rises from 1.06 RPM ratio (pull-down/input) to 1.32 RPM ratio (pull-down/input).

Compared with “GATGATTGTTCTCCCAGCTGATGAATTTGCTATTTCGAGTAAACAAATTTTCCTAATCTTTCTGTTCAAGCGCCATCTAC”, “GATGATTGTTCTCCCAGCTGATGAATTGCTATTGTCGAGTAAACAAATTTTCCTAATCTTTCTGTTCAAGCGCCATCTAC” is higher in binding signal: 1.17 RPM ratio (pull-down/input) for the first, 2.28 RPM ratio (pull-down/input) for the second.

First: GATGATTGTTCTCCCAGCTGATGAATTATTGCTGTCGAGTAAACAAATTTTCCTAATCTTTCTGTTCAAGCGCCATCTAC
Second: GATGATTGTTCTCCCAGCTGATGAATTGCTATTTTCGAGTAAACAAATTTTCCTAATCTTTCTGTTCAAGCGCCATCTAC
The binding signal of the first is lower: 1.67 RPM ratio (pull-down/input) for the first, 2.22 RPM ratio (pull-down/input) for the second.

Going from “GATGATTGTTCTCCCAGCTGATGAATTAGGCGCGTCGAGTAAACAAATTTTCCTAATCTTTCTGTTCAAGCGCCATCTAC” to “GATGATTGTTCTCCCAGCTGATGAATTGGACTATTCGAGTAAACAAATTTTCCTAATCTTTCTGTTCAAGCGCCATCTAC”, the binding signal falls from 1.03 RPM ratio (pull-down/input) to 0.893 RPM ratio (pull-down/input).

First: GATGATTGTTCTCCCAGCTGATGAATTCCCCGGATCGAGTAAACAAATTTTCCTAATCTTTCTGTTCAAGCGCCATCTAC
Second: GATGATTGTTCTCCCAGCTGATGAATTTACCTACTCGAGTAAACAAATTTTCCTAATCTTTCTGTTCAAGCGCCATCTAC
The binding signal of the first is lower: 0.788 RPM ratio (pull-down/input) for the first, 1.24 RPM ratio (pull-down/input) for the second.

Compared with “GATGATTGTTCTCCCAGCTGATGAATTACTAAAATCGAGTAAACAAATTTTCCTAATCTTTCTGTTCAAGCGCCATCTAC”, “GATGATTGTTCTCCCAGCTGATGAATTATTTACATCGAGTAAACAAATTTTCCTAATCTTTCTGTTCAAGCGCCATCTAC” is higher in binding signal: 1.34 RPM ratio (pull-down/input) for the first, 2.34 RPM ratio (pull-down/input) for the second.

First: GATGATTGTTCTCCCAGCTGATGAATTACAAACATCGAGTAAACAAATTTTCCTAATCTTTCTGTTCAAGCGCCATCTAC
Second: GATGATTGTTCTCCCAGCTGATGAATTACTACCATCGAGTAAACAAATTTTCCTAATCTTTCTGTTCAAGCGCCATCTAC
The binding signal of the first is higher: 2.67 RPM ratio (pull-down/input) for the first, 1.13 RPM ratio (pull-down/input) for the second.

Going from “GATGATTGTTCTCCCAGCTGATGAATTTACCAAATCGAGTAAACAAATTTTCCTAATCTTTCTGTTCAAGCGCCATCTAC” to “GATGATTGTTCTCCCAGCTGATGAATTACTAACATCGAGTAAACAAATTTTCCTAATCTTTCTGTTCAAGCGCCATCTAC”, the binding signal rises from 1.65 RPM ratio (pull-down/input) to 1.77 RPM ratio (pull-down/input).

Compared with “GATGATTGTTCTCCCAGCTGATGAATTACATTTATCGAGTAAACAAATTTTCCTAATCTTTCTGTTCAAGCGCCATCTAC”, “GATGATTGTTCTCCCAGCTGATGAATTTATTACATCGAGTAAACAAATTTTCCTAATCTTTCTGTTCAAGCGCCATCTAC” is lower in binding signal: 1.52 RPM ratio (pull-down/input) for the first, 1.21 RPM ratio (pull-down/input) for the second.

Compared with “GATGATTGTTCTCCCAGCTGATGAATTACCAAAATCGAGTAAACAAATTTTCCTAATCTTTCTGTTCAAGCGCCATCTAC”, “GATGATTGTTCTCCCAGCTGATGAATTAATTACATCGAGTAAACAAATTTTCCTAATCTTTCTGTTCAAGCGCCATCTAC” is lower in binding signal: 1.3 RPM ratio (pull-down/input) for the first, 1.26 RPM ratio (pull-down/input) for the second.

Compared with “GATGATTGTTCTCCCAGCTGATGAATTACCAACATCGAGTAAACAAATTTTCCTAATCTTTCTGTTCAAGCGCCATCTAC”, “GATGATTGTTCTCCCAGCTGATGAATTGATTACATCGAGTAAACAAATTTTCCTAATCTTTCTGTTCAAGCGCCATCTAC” is lower in binding signal: 1.94 RPM ratio (pull-down/input) for the first, 1.58 RPM ratio (pull-down/input) for the second.

First: GATGATTGTTCTCCCAGCTGATGAATTCTAATCCTCGAGTAAACAAATTTTCCTAATCTTTCTGTTCAAGCGCCATCTAC
Second: GATGATTGTTCTCCCAGCTGATGAATTGGGTGCTTCGAGTAAACAAATTTTCCTAATCTTTCTGTTCAAGCGCCATCTAC
The binding signal of the first is lower: 0.781 RPM ratio (pull-down/input) for the first, 0.861 RPM ratio (pull-down/input) for the second.

First: GATGATTGTTCTCCCAGCTGATGAATTTCAGGTATCGAGTAAACAAATTTTCCTAATCTTTCTGTTCAAGCGCCATCTAC
Second: GATGATTGTTCTCCCAGCTGATGAATTTGTACGCTCGAGTAAACAAATTTTCCTAATCTTTCTGTTCAAGCGCCATCTAC
The binding signal of the first is lower: 0.919 RPM ratio (pull-down/input) for the first, 1.13 RPM ratio (pull-down/input) for the second.

Going from “GATGATTGTTCTCCCAGCTGATGAATTTGCGATATCGAGTAAACAAATTTTCCTAATCTTTCTGTTCAAGCGCCATCTAC” to “GATGATTGTTCTCCCAGCTGATGAATTGCCTATGTCGAGTAAACAAATTTTCCTAATCTTTCTGTTCAAGCGCCATCTAC”, the binding signal falls from 1.19 RPM ratio (pull-down/input) to 0.918 RPM ratio (pull-down/input).

Going from “GATGATTGTTCTCCCAGCTGATGAATTGACGCGGTCGAGTAAACAAATTTTCCTAATCTTTCTGTTCAAGCGCCATCTAC” to “GATGATTGTTCTCCCAGCTGATGAATTTTCTGGCTCGAGTAAACAAATTTTCCTAATCTTTCTGTTCAAGCGCCATCTAC”, the binding signal falls from 1.01 RPM ratio (pull-down/input) to 0.777 RPM ratio (pull-down/input).

Compared with “GATGATTGTTCTCCCAGCTGATGAATTTCCGAAGTCGAGTAAACAAATTTTCCTAATCTTTCTGTTCAAGCGCCATCTAC”, “GATGATTGTTCTCCCAGCTGATGAATTACGTCGCTCGAGTAAACAAATTTTCCTAATCTTTCTGTTCAAGCGCCATCTAC” is higher in binding signal: 0.787 RPM ratio (pull-down/input) for the first, 1.02 RPM ratio (pull-down/input) for the second.
